Among all 310,000 compounds or so, about 14,000 (4.5%) showed an effect of 50% or more. Effects have a minus sign here. The sample as a whole holds a higher share of strong results than the screen did.
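Further: peak tail current of the secondary pulse compared with the same well before compound.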

Chain of human ether-à-go-go-related gene (hERG) potassium channel (Q12809 whole entry, looked up): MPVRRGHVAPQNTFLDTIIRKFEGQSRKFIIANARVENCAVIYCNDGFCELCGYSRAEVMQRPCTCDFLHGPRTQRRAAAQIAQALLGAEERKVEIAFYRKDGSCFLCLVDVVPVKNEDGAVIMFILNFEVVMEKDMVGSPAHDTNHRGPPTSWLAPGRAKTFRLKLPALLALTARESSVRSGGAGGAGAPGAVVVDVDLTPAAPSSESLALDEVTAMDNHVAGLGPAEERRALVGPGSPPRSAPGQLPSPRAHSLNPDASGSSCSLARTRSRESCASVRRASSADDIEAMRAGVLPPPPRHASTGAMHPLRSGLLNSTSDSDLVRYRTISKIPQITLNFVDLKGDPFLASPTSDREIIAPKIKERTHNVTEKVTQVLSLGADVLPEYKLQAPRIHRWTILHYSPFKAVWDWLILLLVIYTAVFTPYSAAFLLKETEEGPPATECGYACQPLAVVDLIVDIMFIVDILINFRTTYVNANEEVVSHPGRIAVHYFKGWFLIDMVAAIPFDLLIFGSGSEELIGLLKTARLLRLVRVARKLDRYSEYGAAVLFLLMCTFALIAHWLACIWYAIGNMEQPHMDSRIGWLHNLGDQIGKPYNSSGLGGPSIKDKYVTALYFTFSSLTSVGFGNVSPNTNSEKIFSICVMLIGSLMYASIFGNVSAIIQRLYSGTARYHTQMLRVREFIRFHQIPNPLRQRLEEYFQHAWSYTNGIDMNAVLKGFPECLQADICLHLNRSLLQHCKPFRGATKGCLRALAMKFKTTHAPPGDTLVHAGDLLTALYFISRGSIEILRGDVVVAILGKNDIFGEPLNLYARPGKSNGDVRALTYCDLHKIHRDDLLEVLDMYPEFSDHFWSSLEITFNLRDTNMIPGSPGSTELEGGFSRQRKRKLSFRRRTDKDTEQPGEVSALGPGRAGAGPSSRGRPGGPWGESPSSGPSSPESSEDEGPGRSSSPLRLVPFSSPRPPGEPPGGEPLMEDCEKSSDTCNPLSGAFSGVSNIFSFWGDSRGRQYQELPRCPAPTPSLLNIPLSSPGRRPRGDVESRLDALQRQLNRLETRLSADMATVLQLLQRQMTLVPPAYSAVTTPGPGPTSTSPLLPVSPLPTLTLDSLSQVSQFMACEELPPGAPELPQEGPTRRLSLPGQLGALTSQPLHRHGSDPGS

This assay concerns the target human ether-à-go-go-related gene (hERG) potassium channel (human, UniProt Q12809). Description: primary screen, population patch clamp on CHO cells stably expressing hERG; higher = less effect of the substance.
With `CC(C)c1cc(-c2cc(-c3ccc(Cl)cc3)on2)nc(NC2CCCC2)n1`, the “hERG current change (%, negative = inhibition) at 10uM” value is reported as 13.3%.

For `CCCCN(C(=O)c1cc(CC)c(C)s1)c1c(N)n(CCC)c(=O)[nH]c1=O`, the “hERG current change (%, negative = inhibition) at 10uM” value is on record as -20.8%.

Regarding `O=C(NN1CCOCC1)c1cc(-c2ccccc2)nc2ccccc12`, the “hERG current change (%, negative = inhibition) at 10uM” value is recorded as -8.03%.

In the case of `CN(C)c1oc(/C=C/c2ccccc2)nc1C#N`, the “hERG current change (%, negative = inhibition) at 10uM” value was 8.93%.

With `Cn1c(Sc2ccc(C(=O)O)cc2[N+](=O)[O-])nnc1-c1ccccc1`, the “hERG current change (%, negative = inhibition) at 10uM” value came to -6.68%.

With `O=C(CCC1CCCCC1)NCCN1C2=NC[C@H](Cc3ccccc3)N2C[C@H]1Cc1ccc(O)cc1`, the “hERG current change (%, negative = inhibition) at 10uM” value is -42%.

As for `CCCNS(=O)(=O)c1ccc(OCC(=O)NCc2ccc3c(c2)OCO3)cc1`, the “hERG current change (%, negative = inhibition) at 10uM” value is -23.8%.

`CCc1ccc(NC(=O)c2sc3nc(C)nc(N4CCN(c5ccccn5)CC4)c3c2C)cc1`: the “hERG current change (%, negative = inhibition) at 10uM” value is 5.47%.

`CCOC(=O)C1(CCc2ccccc2)CCN(Cc2ccc3c(c2)OCCO3)CC1`: the “hERG current change (%, negative = inhibition) at 10uM” value is on record as -84.4%.

Take `CN1CCN(Cc2nc3ccccc3c(=O)[nH]2)CC1`: the “hERG current change (%, negative = inhibition) at 10uM” value came out at 6.57%.

Take `COc1ccc(OC)c(NC(=O)CCNS(=O)(=O)c2cc(Br)cnc2N)c1`: the “hERG current change (%, negative = inhibition) at 10uM” value is reported as -14.9%.

Regarding `Cc1cccc(COc2ccc(/C=N/NC(=O)c3nnn(-c4nonc4N)c3C)cc2)c1`, the “hERG current change (%, negative = inhibition) at 10uM” value amounted to 15.3%.

As for `Cl.O=C(NCCc1ccccn1)c1cc(-c2cccc3ccccc23)nc2ccccc12`, the “hERG current change (%, negative = inhibition) at 10uM” value was -27.1%.

Regarding `O=C(O)C(=O)O.OCc1ccccc1OCCCN1CCC(Cc2ccccc2)CC1`, the “hERG current change (%, negative = inhibition) at 10uM” value is -75%.

With `CC(=O)N1CCN(S(=O)(=O)c2cccc(C(=O)Nc3nccs3)c2)CC1`, the “hERG current change (%, negative = inhibition) at 10uM” value was found to be 3.42%.

In the case of `Cc1sc2ncn(CC(=O)NCCCC(=O)N3CCN(c4ncccn4)CC3)c(=O)c2c1C`, the “hERG current change (%, negative = inhibition) at 10uM” value is reported as 7.64%.

`CCCCOc1ccc(CSC2=NCCN2)cc1[N+](=O)[O-].Cl`: the “hERG current change (%, negative = inhibition) at 10uM” value is -68.7%.

Turning to `COc1ccccc1N1CCN(C(=O)CCc2ccccc2)CC1`, the “hERG current change (%, negative = inhibition) at 10uM” value is given as -11.4%.

Regarding `Cc1cc(C)c2cc(CN(CCO)C(=O)NC3CCCCC3)c(=O)[nH]c2c1`, the “hERG current change (%, negative = inhibition) at 10uM” value is -3.62%.

On to `COC(=O)NC1(C(=O)O)CCCC1`, for which the “hERG current change (%, negative = inhibition) at 10uM” value is -0.802%.

Turning to `Cc1cccn2c(=O)c3cc(C#N)c(=O)n(CCCN4CCOCC4)c3nc12`, the “hERG current change (%, negative = inhibition) at 10uM” value is -60.7%.

As for `Cc1cc(N2CCN(C)CC2)ccc1NC(=O)c1ccc(-c2ccc(Cl)cc2)o1`, the “hERG current change (%, negative = inhibition) at 10uM” value is on record as -80%.

Regarding `Cc1cccc(-n2nnc(C(=O)NCc3ccco3)c2N)c1`, the “hERG current change (%, negative = inhibition) at 10uM” value is on record as -10.2%.

On to `COc1ccc(Cc2nc3ccc(C(=O)N(C)CCCN4CCOCC4)cc3o2)cc1`, for which the “hERG current change (%, negative = inhibition) at 10uM” value is 10%.

As to `COc1ccc(NC(=O)C(OC(=O)c2cnccn2)c2ccccc2)cc1Cl` (stereo not shown), the “hERG current change (%, negative = inhibition) at 10uM” value is 24.7%.
